Experimental data reported in PubChem BioAssay (Tox21).
Results filed as inconclusive are left out. Active and inactive are the calls of the source. Unless noted, calls follow the shape of the dose curve; as a rule, active = well fitted curve in the direction sought with a large enough effect in the repeat runs; inconclusive = weak or mixed curves; inactive = no such curve, though single readings can be large; an effect the other way counts as inactive or inconclusive.

Experiments:
[1] = qHTS assay to identify small molecule antagonists of the estrogen related receptor (ERR) signaling pathway from Tox21 library - cell viability counter screen (AID 1224834); also: nearly all actives have a fitted effect of over 30% in size
How it was run: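 In this quantitative HTS format, ERR cells receive compounds in DMSO and are incubated for 17.5 h at 37 C. Live-cell protease activity is then detected with CellTiter-Fluor.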

[2] = molecular target: Luciferin 4-monooxygenase (Photinus pyralis) (UniProt P08659); test: qHTS assay to identify small molecule inhibitors of firefly luciferase (AID 1224835); also: nearly all actives have a fitted effect of over 25% in size; also: potency is read from the fitted curve at half-maximal effect
How it was run: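 Inhibition of purified Photinus luciferase is measured by luminescence. Substrate levels (D-luciferin, ATP) sit at their KM values. Each compound is tested in a concentration series.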

[3] = qHTS assay to identify small molecule agonists of the constitutive androstane receptor (CAR) signaling pathway - cell viability counter screen (AID 1224836); also: nearly all actives have a fitted effect of over 45% in size
How it was run: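 Fluorescence from CellTiter-Fluor indicates live cells after 23 h exposure. The human hepatoma line expresses hCAR and a CYP2B6-2.2kb reporter. Incubation medium contains 0.75 uM PK11195 (final).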

[4] = qHTS assay to identify small molecule antagonists of the constitutive androstane receptor (CAR) signaling pathway - cell viability counter screen (AID 1224837); also: nearly all actives have a fitted effect of over 45% in size
How it was run: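 In quantitative HTS format, compounds at 15 concentrations were applied to HepG2 cells double-transfected with hCAR and CYP2B6-2.2kb under 50 nM CITCO stimulation; live-cell protease activity was read after 23 hr via CellTiter-Fluor.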

[5] = molecular target: Nuclear receptor subfamily 1 group I member 3 (Homo sapiens) (UniProt Q14994); test: qHTS assay to identify small molecule agonists of the constitutive androstane receptor (CAR) signaling pathway (AID 1224839);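 also: HepG2 cells stably carrying human CAR and a CYP2B6 luciferase reporter; nearly all actives have a fitted effect of over 15% in size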
How it was run: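 Stable hCAR/CYP2B6-2.2kb HepG2 line in DMEM with 10% FBS; compounds (15 concentrations) and 0.75 uM PK11195 final, 24 h at 37 C/5% CO2, then ONE-Glo luminescence after 30 min.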

[6] = qHTS assay to identify small molecule antagonists of the estrogen related receptor signaling pathway with the pleiotropic PPARgamma coactivator (PGC) from Tox21 10K library - cell viability counter screen (AID 1224840; active = well fitted cell-killing curve with a large enough effect in the repeat runs, not every such curve was filed as active; also: nearly all actives have a fitted effect of over 40% in size)
How it was run: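 Viability counter screen, PGC/ERR cells: 17.5 h compound exposure at 37 C, CellTiter-Fluor fluorescence endpoint.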

[7] = qHTS assay to identify small molecule antagonists of the estrogen related receptor signaling pathway with the pleiotropic PPARgamma coactivator (PGC) from Tox21 10K library (AID 1224841; call rule not given here; also: actives are mostly falling curves and most rising ones were filed inactive; nearly all actives have a fitted effect of over 50% in size)
How it was run: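 In the PGC/ERR line, DMSO solutions of test chemicals are pin-delivered to 2,000 cells/well six hours after dispensing. Following eighteen hours' incubation, One-Glo reagent is added and luminescence recorded.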

[8] = qHTS assay to identify small molecule agonists of the estrogen related receptor signaling pathway with the pleiotropic PPARgamma coactivator (PGC) from Tox21 10K library (AID 1224842); also: nearly all actives have a fitted effect of over 15% in size
How it was run: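 Luminescence from One-Glo (30 min, room temperature) measured after PGC/ERR cells had 18 h at 37 C with pinned compound (23 nL in DMSO). Cells had been seeded at 2,000 per well and pre-incubated 6 h.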

[9] = molecular target: Thyrotropin receptor (Homo sapiens) (UniProt P16473); test: qHTS assay to identify small molecule agonists of the thyroid stimulating hormone receptor (TSHR) signaling pathway (AID 1224843; calls by dose curve; also: nearly all actives have a fitted effect of over 45% in size)
How it was run: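 A cell-based cAMP HTRF format was run in TSHR-transfected HEK293 cells, 800 per well. Treatment: 30 min, room temperature. Detection: 1 h with labelled cAMP and anti-cAMP cryptate. Concentration-response over 15 points, three replicates.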

[10] = qHTS assay to identify small molecule agonists of the hypoxia (HIF-1) signaling pathway - cell viability counter screen (AID 1224844; calls by dose curve; also: nearly all actives have a fitted effect of over 50% in size)
How it was run: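 Same wells as the HIF-1 reporter screen; ME-180 cells carrying HRE-bla, 17 hr treatment at 37C; CellTiter-Glo luminescence read after 30 min at room temperature.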

[11] = qHTS assay to identify small molecule agonists of H2AX (AID 1224845; active = well fitted activation curve with a large enough effect in the signal ratio in the repeat runs, not every such curve was filed as active; the % refers to the signal ratio)
How it was run: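 Phospho-H2AX Ser139 measured by HTRF (ex 320 nm; em 665 and 620 nm) after 24 hr antibody incubation. Compounds, 15 concentrations, 0.76% DMSO, were applied to CHO-K1 cells for 3hr at 37C before lysis.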

[12] = qHTS assay to identify small molecule agonists of the hypoxia (HIF-1) signaling pathway (AID 1224846; active = well fitted activation curve with a large enough effect in the signal ratio in the repeat runs, not every such curve was filed as active; the % refers to the signal ratio)
How it was run: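 In ME-180 cells bearing an HRE-bla construct, 17 h treatment with DMSO-dissolved compounds at 37C was followed by CCF4-AM loading to quantify reporter induction.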

[13] = qHTS assay to identify small molecule agonists of H2AX - cell viability counter screen (AID 1224847; calls by dose curve; also: top concentration of the series differs between compounds; nearly all actives have a fitted effect of over 30% in size)
How it was run: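 Viability of CHO-K1 (wild type) cells after 3 hr compound exposure was measured by CellTiter-Glo luminescence.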

[14] = qHTS assay to identify small molecule antagonists of the estrogen related receptor (ERR) signaling pathway from Tox21 library (AID 1224848); also: nearly all actives have a fitted effect of over 50% in size
How it was run: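 ERR cell line, 2,000 cells/well. 6 h settle, then compound (DMSO) added; 18 h at 37 C; ONE-Glo luminescence after 30 min RT.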

[15] = qHTS assay to identify small molecule agonists of the estrogen related receptor (ERR) signaling pathway from Tox21 library (AID 1224849; calls by dose curve; also: nearly all actives have a fitted effect of over 15% in size); conditions: ERR reporter cell line, ONE-Glo luciferase, 18 h; at 92.4 µM (top of the series) unless noted
How it was run: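 Reporter cells (ERR, NTP source) treated with Tox21 10K compounds 18 h, 37 C. Readout: ONE-Glo luminescence, 30 min RT.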

[16] = qHTS RealTime-Glo MT Cell Viability Assay in HepG2 cells - 24 hour (AID 1224867); also: nearly all actives have a fitted effect of over 50% in size
How it was run: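 Cell number in HepG2 cultures estimated from NanoLuc luminescence generated by metabolic reduction of a prosubstrate by living cells. The homogeneous, nonlytic format allowed repeated reads at 0, 8, 16, 24, 32 and 40 h of compound exposure.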

[17] = qHTS RealTime-Glo MT Cell Viability Assay in HEK293 cells - 32 hour (AID 1224868)
How it was run: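 Homogeneous bioluminescent viability format in HEK293 cells (600 cells/well). Following 5 h at 37 C/5% CO2, 23 nL compound was pintooled; the signal was measured repeatedly during 40 h incubation.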

[18] = A CellTox Green Cytotoxicity Assay to monitor cytotoxicity in HEK293 cells - 0 hour (AID 1224869); also: nearly all actives have a fitted effect of over 50% in size
How it was run: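 Homogeneous no-lysis format: HEK293 cell suspension mixed with CellTox Green reagent, seeded, incubated 5 h at 37 C/5% CO2, then dosed by pintool with compound in DMSO.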

[19] = qHTS RealTime-Glo MT Cell Viability Assay in HepG2 cells - 40 hour (AID 1224870); also: nearly all actives have a fitted effect of over 50% in size
How it was run: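 Real-time viability: cells seeded at 600 per well together with NanoLuc and cell-permeant prosubstrate, compounds added after 5 h incubation. Luminescence tracked at 0, 8, 16, 24, 32 and 40 h of exposure.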

[20] = molecular target: Nuclear receptor subfamily 1 group I member 3 (Homo sapiens) (UniProt Q14994); test: qHTS assay to identify small molecule antagonists of the constitutive androstane receptor (CAR) signaling pathway (AID 1224838); also: nearly all actives have a fitted effect of over 40% in size
How it was run: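 CITCO-stimulated (50 nM final) HepG2 cells stably transfected with hCAR and CYP2B6-2.2kb luciferase were exposed to compounds at 15 concentrations for 24 h at 37 C/5% CO2. A luciferase reagent was added and luminescence recorded after 30 min.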
% is scaled to controls: 0 for no effect and ±100 for the full control effect.

Chain of Thyrotropin receptor (Homo sapiens) (P16473 whole entry, looked up): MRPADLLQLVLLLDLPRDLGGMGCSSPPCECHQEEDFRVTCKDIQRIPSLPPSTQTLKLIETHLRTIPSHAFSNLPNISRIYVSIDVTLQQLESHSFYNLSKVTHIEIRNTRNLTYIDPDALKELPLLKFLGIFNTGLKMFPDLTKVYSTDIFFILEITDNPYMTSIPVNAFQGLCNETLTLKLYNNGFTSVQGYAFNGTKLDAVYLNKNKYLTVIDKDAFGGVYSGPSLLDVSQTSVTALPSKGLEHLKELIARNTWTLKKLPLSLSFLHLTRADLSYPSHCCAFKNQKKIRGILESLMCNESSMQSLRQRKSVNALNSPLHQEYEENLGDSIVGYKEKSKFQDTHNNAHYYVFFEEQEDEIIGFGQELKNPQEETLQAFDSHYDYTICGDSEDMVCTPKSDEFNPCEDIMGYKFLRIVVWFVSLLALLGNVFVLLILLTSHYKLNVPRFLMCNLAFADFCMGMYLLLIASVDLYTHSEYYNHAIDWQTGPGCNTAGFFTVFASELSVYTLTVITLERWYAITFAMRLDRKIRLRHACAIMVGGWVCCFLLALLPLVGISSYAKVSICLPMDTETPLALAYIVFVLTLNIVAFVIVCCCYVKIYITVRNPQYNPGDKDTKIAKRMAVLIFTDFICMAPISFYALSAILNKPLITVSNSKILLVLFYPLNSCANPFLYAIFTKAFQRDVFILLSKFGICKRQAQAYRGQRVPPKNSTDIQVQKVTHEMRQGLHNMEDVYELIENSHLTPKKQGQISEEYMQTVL
Chain of Nuclear receptor subfamily 1 group I member 3 (Homo sapiens) (Q14994 whole entry, looked up): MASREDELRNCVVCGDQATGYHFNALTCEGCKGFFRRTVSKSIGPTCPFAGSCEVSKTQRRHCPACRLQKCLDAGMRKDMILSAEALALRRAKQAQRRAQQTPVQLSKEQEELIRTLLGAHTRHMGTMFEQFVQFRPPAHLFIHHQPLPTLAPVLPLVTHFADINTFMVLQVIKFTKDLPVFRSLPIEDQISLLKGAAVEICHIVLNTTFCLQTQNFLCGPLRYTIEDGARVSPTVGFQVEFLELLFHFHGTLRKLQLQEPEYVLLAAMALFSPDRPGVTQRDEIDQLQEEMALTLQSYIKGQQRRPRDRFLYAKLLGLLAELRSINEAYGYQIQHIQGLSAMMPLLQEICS
Chain of Luciferin 4-monooxygenase (Photinus pyralis) (P08659 whole entry, looked up): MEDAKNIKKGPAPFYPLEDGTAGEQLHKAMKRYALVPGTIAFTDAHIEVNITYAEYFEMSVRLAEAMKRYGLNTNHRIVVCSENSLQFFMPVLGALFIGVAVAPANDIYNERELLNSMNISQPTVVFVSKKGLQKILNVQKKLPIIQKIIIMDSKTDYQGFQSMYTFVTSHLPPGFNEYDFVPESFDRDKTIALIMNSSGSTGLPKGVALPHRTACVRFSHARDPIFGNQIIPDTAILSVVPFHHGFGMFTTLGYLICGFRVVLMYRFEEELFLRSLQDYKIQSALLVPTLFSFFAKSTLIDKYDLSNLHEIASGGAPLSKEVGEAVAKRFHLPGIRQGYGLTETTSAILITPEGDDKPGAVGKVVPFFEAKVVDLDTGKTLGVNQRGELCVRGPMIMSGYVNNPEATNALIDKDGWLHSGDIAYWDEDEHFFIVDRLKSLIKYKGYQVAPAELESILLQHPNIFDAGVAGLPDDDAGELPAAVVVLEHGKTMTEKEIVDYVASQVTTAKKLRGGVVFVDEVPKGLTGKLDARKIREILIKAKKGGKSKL

Cc1ccccc1Br
inactive: Potency [1] | Potency [2] | outcome [3] | outcome [4] | Potency [5] | outcome [6] | Potency [7] | Potency [8] | outcome [9] | Potency [10] | outcome [11] | outcome [12] | Potency [13] | Potency [14] | activity change, positive = activation [15] -0.692% | outcome [16] | Potency [17] | Potency [18] | Potency [19]

CO[Si](OC)(OC)OC
inactive: Potency [1] | Potency [2] | outcome [3] | outcome [4] | Potency [20] | Potency [5] | outcome [9] | Potency [10] | outcome [12] | Potency [13] | outcome [16] | Potency [18] | Potency [19]

CC(C)CCOC(=O)CC(C)C
inactive: Potency [1] | Potency [2] | outcome [3] | outcome [4] | Potency [20] | Potency [5] | outcome [6] | outcome [11] | outcome [12] | Potency [13] | outcome [16] | Potency [17] | Potency [19]

COC(C(=O)O)c1ccccc1 (stereo not given)
inactive: Potency [1] | Potency [2] | outcome [3] | outcome [4] | Potency [20] | Potency [5] | outcome [6] | outcome [9] | Potency [13] | Potency [17] | Potency [18] | Potency [19]

C[C@H](O)C(=O)Nc1c(I)c(C(=O)NC(CO)CO)c(I)c(C(=O)NC(CO)CO)c1I
inactive: Potency [1] | Potency [2] | outcome [3] | outcome [4] | Potency [20] | Potency [5] | outcome [6] | outcome [9] | outcome [11] | Potency [13] | outcome [16] | Potency [17] | Potency [18] | Potency [19]

C#CC(C)(O)CC(C)C (stereo not given)
inactive: Potency [1] | Potency [2] | outcome [3] | outcome [4] | Potency [20] | Potency [5] | Potency [7] | Potency [8] | outcome [9] | Potency [10] | outcome [11] | outcome [12] | Potency [14] | activity change, positive = activation [15] 13.6% | outcome [16] | Potency [17] | Potency [18] | Potency [19]

CCCC(=O)O[C@]1(C(=O)CCl)[C@@H](C)C[C@H]2[C@@H]3CCC4=CC(=O)C=C[C@]4(C)[C@@]3(F)C(=O)C[C@@]21C
inactive: Potency [1] | Potency [2] | outcome [3] | outcome [4] | Potency [20] | Potency [5] | outcome [9] | Potency [10] | outcome [11] | Potency [13] | outcome [16] | Potency [17] | Potency [18]

c1ccc(CCCc2ccccn2)cc1
active: Potency [2] 31.7 µM | activity change, positive = activation [15] 34.3%
inactive: Potency [1] | outcome [3] | outcome [4] | Potency [20] | outcome [6] | Potency [7] | Potency [10] | outcome [11] | outcome [12] | Potency [14] | outcome [16] | Potency [17] | Potency [18] | Potency [19]

NCC[C@H](O)C(=O)N[C@@H]1C[C@H](N)[C@@H](O[C@H]2O[C@H](CN)[C@@H](O)[C@H](O)[C@H]2O)[C@H](O)[C@H]1O[C@H]1O[C@H](CO)[C@@H](O)[C@H](N)[C@H]1O
inactive: viability change, negative = cytotoxic [1] 0.879% [at 0.349 µM] | activity change, negative = inhibition [2] -1.73% [at 0.435 µM] | viability change, negative = cytotoxic [3] 2.17% [at 0.349 µM] | activity change, negative = cytotoxicity [4] 3.03% [at 0.349 µM] | activity, negative = inhibition [20] -4.74% [at 0.349 µM] | activation [5] 1.57% [at 0.349 µM] | viability change, negative = cytotoxic [6] 1.22% [at 0.349 µM] | activation [9] -3.02% [at 0.349 µM] | activation (H2AX phosphorylation) [11] 0.216% [at 0.582 µM] | activity change, negative = cytotoxicity [13] 2.46% [at 0.582 µM] | activity change, negative = cytotoxic [17] 4.99% [at 0.29 µM] | cytotoxicity [18] -5.15% [at 0.29 µM]
